Structures are written as SMILES. Several values for one entry are separate records, joined by “and”; a condition that tells them apart may be missing. Equal values may be shown once. Results filed as inconclusive are left out. More than one record can exist for a structure, and the calls need not agree. Activity calls are given as the source filed them. Unless noted, calls come from the whole dose curve; as a rule, active = well fitted curve in the direction sought with a large enough effect; inconclusive = small, poorly fitted or top-dose-only effect, or another doubt; inactive = no such curve, though single readings can be large; an effect the other way counts as inactive or inconclusive.

These results are taken from PubChem BioAssay (NCATS).

Test [1] is described as follows: qHTS Screen of the MIPE 4.0 Collection Against Ewings Sarcoma (RDES) (AID 1259252). Note: nearly all actives have a fitted effect of over 35% in size. Note: potency is the fitted concentration of half-maximal effect. The gist of the method: (§1)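 CellTiter-Glo luminescence after 48 h compound exposure (titration) gave viability; percent activity used DMSO-treated cells as no inhibition and medium-only wells as full inhibition. Cells grown in RPMI/5% FBS, dosed 4 h post-seeding.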
A short description of test [2]: qHTS Screen of the MIPE 4.0 Collection Against Ewings Sarcoma (TC71) (AID 1259253). Note: nearly all actives have a fitted effect of over 40% in size. Note: potency is the fitted concentration of half-maximal effect. The gist of the method: as §1
On the technique in general: qHTS replaces the single test concentration by a dilution series.

The nature of test [3]: P-glycoprotein substrates identified in KB-8-5-11 adenocarcinoma cell line, qHTS therapeutic library screen (AID 1346987). Note: nearly all actives have a fitted effect of over 65% in size. Note: potency is the fitted concentration of half-maximal effect. The essentials:
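Steps: plate 500 KB-8-5-11 cells/well in DMEM + 10% FCS (colchicine removed); pin compounds in dose-response; incubate 72 h, 37 degree C, 5% CO2; add CellTiter-Glo, 5 min; read luminescence.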

The nature of test [4]: qHTS Screen of the MIPE 4.0 Collection Against Ewings Sarcoma (TC32) (AID 1259256). Note: nearly all actives have a fitted effect of over 45% in size. Note: potency is the fitted concentration of half-maximal effect. The gist of the method: as §1
The nature of test [5]: NS1 protein of Zika virus - qHTS assay to identify small molecule inhibitors in human HEK 293 cells (AID 1347053). Note: nearly all actives have a fitted effect of over 55% in size. Note: potency is the fitted concentration of half-maximal effect. The gist of the method: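 HEK 293 cells, seeded 20 h at 37 C, were pretreated with compound 1 h, then infected with ZIKV MR766 (MOI = 0.5) for 24 h. NS1 was read by TR-FRET with two anti-NS1 antibodies, normalized to uninfected and infected wells.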
Test [6] has as its target Atrial natriuretic peptide receptor 1 (Homo sapiens) (UniProt P16066). The test can be described thus: Natriuretic polypeptide receptor (hNpr1) antagonism - Pilot screen (AID 1347049; calls by dose curve;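 note: agonist-evoked cGMP luminescence read 20 min after hNppA addition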; note: potency is the fitted concentration of half-maximal effect). The gist of the method: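 Readout is cGMP-driven firefly luciferase luminescence in HEK293 cells carrying hNpr1 and a PDE5-domain GloSensor, read before and 20 min after 0.1 nM hNppA stimulation. Cells had 2% substrate reagent for 2 h and test compound for 30 min.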

In test [7] the target is Atrial natriuretic peptide receptor 2 (Homo sapiens) (UniProt P20594). The test can be described thus: Natriuretic polypeptide receptor (hNpr2) antagonism - Pilot subtype selectivity assay (AID 1347050; calls by dose curve; note: potency is the fitted concentration of half-maximal effect). The gist of the method:
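Pilot selectivity screen against hNpr2: HEK293 cGMP-sensor cells are treated with LOPAC1280 compounds, then with hNppC peptide at 1 nM final. The cGMP-driven luminescence change over 20 min at room temperature is the read-out.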

Test [8] addresses T1, Tyrosine-protein phosphatase non-receptor type substrate 1 (Homo sapiens) + Leukocyte surface antigen CD47 (Homo sapiens) (UniProt P78324+Q08722). The test can be described thus: CD47-SIRPalpha protein protein interaction - LANCE assay qHTS validation (AID 1347057; active = well fitted curve in the direction sought with a large enough effect in the signal ratio, with a control signal flat, not every such curve was filed as active; the % refers to the signal ratio; note: series mostly up to about 38 µM). The gist of the method: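 First, His-tagged CD47 and Eu-labelled anti-His antibody met the compound for 30 min; next, site-specifically biotinylated SIRPalpha was added for 30 min; finally streptavidin-APC was added before reading the TR-FRET ratio.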

Test [9] deals with T1, Tyrosine-protein phosphatase non-receptor type substrate 1 (Homo sapiens) + Leukocyte surface antigen CD47 (Homo sapiens). The test can be described thus: CD47-SIRPalpha protein protein interaction - HTRF assay qHTS validation (AID 1347058; active = well fitted curve in the direction sought with a large enough effect in the signal ratio, not every such curve was filed as active; the % refers to the signal ratio;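 note: recombinant soluble extracellular CD47 with His tag and biotinylated SIRPalpha domains; series mostly up to about 38 µM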). The essentials: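 TR-FRET read (Ch1/Ch2 ratio) of soluble extracellular CD47 and Avi-biotinylated SIRPalpha domains in PBS pH 7.4 with 0.05% IGEPAL; 7-point compound titration. Sequential 30 min room-temperature steps; non-biotinylated SIRPalpha as control inhibitor.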

The target is the same in test [10]. Put plainly: CD47-SIRPalpha protein protein interaction - Alpha assay qHTS validation (AID 1347059).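 Note: bead proximity luminescence from CD47 binding SIRPalpha after compound preincubation with SIRPalpha.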 The gist of the method: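 Binding is measured by AlphaScreen proximity: Ni-NTA acceptor beads capture His-CD47, streptavidin donor beads capture biotin-SIRPalpha. Each of three additions (SIRPalpha with compound, CD47, beads) incubates 30 min at room temperature protected from light.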

Test [11] can be described thus: Identifying Small Molecule Inhibitors of Pancreatic Cancer Stem Cells (SN12C, Adherent) (AID 1259358).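 Note: cell survival measured after 48 h of compound exposure.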 Note: potency is the fitted concentration of half-maximal effect. The essentials:
(§2)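 Cytotoxicity read by CellTiter-Glo luminescence after 48 h compound exposure at 37C; percent activity scaled between DMSO-treated cells and cell-free wells. Spheroid formats used cells pre-formed 14 days in stem cell media on hydrogel.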

Test [12] can be described thus: Identifying Small Molecule Inhibitors of Pancreatic Cancer Stem Cells (A278, Adherent) (AID 1259361). Note: nearly all actives have a fitted effect of over 35% in size. The essentials: as §2
Test [13] in a line: Identifying Small Molecule Inhibitors of Pancreatic Cancer Stem Cells (Panc1, Adherent) (AID 1259362). Note: potency is the fitted concentration of half-maximal effect. The note with it: Potency: viability. The essentials: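 After a 4 h attachment period, compounds were pinned into wells and cultures held 48 h under standard incubator conditions. Viability was then measured as CellTiter-Glo luminescence following 10 min at room temperature.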

Test [14] is described as follows: qHTS assay to identify small molecule inhibitors of chordoma cells - UCH-1 (AID 1259355). Note: nearly all actives have a fitted effect of over 55% in size. The gist of the method:
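Seed 800 cells per well; incubate overnight at 37 C, 5% CO2. Add test compounds (15 concentrations), then the auranofin–topoisomerase-agent combination. Incubate 48hr, add CellTiter-Glo, wait 30min, read luminescence.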

Test [15] is described as follows: qHTS assay to identify small molecule inhibitors of chordoma cells - UCH-2 (AID 1259356). Note: series mostly up to about 46 µM.
Test [16] is described as follows: Identifying Small Molecule Inhibitors of Pancreatic Cancer Stem Cells (A2780, Spheroid) (AID 1259357).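 Note: compound exposure lasted 48 h before the ATP luminescence read.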 The note with it: Potency: A2780 spheroid viability. The gist of the method: as §2
Test [17] in a line: Identifying Small Molecule Inhibitors of Pancreatic Cancer Stem Cells (SN12C, Spheroid) (AID 1259360). The following applies: Potency: SN12C spheroid viability. The gist of the method:
as §2

Sequence of Atrial natriuretic peptide receptor 2 (Homo sapiens) (P20594 whole entry, looked up): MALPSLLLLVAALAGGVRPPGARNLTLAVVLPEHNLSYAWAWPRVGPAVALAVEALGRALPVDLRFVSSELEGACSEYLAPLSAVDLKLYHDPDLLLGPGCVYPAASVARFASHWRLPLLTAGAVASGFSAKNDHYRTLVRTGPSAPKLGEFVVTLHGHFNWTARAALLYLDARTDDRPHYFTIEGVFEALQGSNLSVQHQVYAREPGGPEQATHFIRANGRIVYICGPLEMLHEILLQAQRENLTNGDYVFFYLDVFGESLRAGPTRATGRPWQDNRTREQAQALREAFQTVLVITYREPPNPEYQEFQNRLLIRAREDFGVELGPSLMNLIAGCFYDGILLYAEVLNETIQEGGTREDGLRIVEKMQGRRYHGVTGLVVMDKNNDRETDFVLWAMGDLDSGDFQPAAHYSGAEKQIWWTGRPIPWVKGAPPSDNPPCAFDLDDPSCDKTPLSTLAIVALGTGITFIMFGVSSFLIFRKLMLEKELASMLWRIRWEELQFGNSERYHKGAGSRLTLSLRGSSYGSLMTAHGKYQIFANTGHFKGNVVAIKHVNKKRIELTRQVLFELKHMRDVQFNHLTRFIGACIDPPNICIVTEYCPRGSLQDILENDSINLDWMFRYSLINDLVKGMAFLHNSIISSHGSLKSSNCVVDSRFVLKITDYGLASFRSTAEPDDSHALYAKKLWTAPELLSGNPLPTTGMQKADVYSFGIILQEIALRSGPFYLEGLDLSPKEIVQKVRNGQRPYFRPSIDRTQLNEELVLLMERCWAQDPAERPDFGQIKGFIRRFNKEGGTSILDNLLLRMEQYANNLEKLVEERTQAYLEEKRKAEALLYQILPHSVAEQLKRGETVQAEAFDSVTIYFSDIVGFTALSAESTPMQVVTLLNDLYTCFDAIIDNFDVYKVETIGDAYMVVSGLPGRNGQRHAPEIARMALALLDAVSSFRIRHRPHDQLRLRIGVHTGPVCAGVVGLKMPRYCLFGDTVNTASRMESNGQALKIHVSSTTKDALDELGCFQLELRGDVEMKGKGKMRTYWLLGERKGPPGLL
Sequence of Atrial natriuretic peptide receptor 1 (Homo sapiens) (P16066 whole entry, looked up): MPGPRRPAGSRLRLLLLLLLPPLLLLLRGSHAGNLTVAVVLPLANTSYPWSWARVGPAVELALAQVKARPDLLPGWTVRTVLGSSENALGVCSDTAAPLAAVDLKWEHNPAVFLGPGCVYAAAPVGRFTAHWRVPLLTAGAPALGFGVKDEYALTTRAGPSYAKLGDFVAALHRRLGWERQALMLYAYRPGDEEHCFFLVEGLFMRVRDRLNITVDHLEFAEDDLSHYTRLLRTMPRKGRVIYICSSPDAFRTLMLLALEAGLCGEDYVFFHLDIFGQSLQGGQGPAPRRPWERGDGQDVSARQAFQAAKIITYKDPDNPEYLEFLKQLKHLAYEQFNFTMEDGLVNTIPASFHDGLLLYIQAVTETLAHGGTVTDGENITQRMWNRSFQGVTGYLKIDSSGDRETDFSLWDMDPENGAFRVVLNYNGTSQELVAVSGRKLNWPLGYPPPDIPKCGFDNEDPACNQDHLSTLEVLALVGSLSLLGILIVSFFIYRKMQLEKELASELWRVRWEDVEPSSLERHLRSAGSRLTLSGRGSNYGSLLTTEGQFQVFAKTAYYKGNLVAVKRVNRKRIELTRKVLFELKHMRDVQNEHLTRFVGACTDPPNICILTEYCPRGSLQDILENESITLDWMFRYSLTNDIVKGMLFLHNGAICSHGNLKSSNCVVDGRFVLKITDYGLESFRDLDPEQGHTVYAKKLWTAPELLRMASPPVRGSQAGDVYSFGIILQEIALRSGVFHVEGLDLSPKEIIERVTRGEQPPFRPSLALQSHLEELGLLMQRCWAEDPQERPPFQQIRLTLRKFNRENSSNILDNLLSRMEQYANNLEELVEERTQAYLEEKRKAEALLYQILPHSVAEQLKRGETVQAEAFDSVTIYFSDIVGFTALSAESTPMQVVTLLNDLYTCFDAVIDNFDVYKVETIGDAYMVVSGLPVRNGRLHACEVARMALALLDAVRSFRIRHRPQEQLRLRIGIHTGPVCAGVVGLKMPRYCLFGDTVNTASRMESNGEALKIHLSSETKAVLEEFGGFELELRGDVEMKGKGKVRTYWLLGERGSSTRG
T1 sequence (P78324 whole entry, looked up): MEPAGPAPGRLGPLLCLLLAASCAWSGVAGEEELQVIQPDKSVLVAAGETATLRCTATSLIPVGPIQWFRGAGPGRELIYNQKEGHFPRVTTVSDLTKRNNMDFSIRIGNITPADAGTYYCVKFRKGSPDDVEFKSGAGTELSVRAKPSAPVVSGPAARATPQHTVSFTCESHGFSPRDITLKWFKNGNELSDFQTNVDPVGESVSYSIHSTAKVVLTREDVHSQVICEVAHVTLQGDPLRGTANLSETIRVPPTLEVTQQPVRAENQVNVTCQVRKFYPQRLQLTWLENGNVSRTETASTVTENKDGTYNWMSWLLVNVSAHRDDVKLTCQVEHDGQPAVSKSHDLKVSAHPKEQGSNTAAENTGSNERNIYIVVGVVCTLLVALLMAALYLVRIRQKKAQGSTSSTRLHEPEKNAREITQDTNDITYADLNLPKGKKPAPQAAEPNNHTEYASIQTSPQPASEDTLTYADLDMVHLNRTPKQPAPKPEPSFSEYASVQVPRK
T1 sequence (Q08722 whole entry, looked up): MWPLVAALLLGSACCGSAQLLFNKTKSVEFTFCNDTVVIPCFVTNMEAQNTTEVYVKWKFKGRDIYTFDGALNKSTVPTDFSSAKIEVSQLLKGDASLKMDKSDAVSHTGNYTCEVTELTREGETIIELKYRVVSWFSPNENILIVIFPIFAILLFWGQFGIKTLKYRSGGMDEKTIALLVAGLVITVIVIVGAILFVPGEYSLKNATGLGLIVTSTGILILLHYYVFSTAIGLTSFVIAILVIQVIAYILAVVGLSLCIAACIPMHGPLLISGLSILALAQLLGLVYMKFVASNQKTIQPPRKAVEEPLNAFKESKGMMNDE

As for `C[C@]12CC[C@@H]3[C@@H](CCC4=CC(=O)CC[C@@H]43)[C@@H]1CC[C@@H]2OC(=O)CCc1ccccc1`, the Potency result in test [1] was “inactive”. Besides, the results for the Potency in test [2] and in test [3] were 9.35 µM (active) and 5800 nM (active), respectively.
Take `O=C(Nc1ccncc1)C(=O)c1cn(Cc2ccc(Cl)cc2)c2ccccc12`: the Potency is 0.0935 µM (active) in test [1], 0.132 µM (active) in [2], 33.2 nM (active) in test [3] and 9.3 nM (active) in test [5]. Also, the Potency result in test [4] is “inactive”.
The matching figures for `CC(=Cc1csc(C)n1)[C@@H]1C[C@H]2O[C@@H]2CCC[C@H](C)[C@@H](O)[C@@H](C)C(=O)C(C)(C)[C@@H](O)CC(=O)O1`: “inactive”, “inactive”, 1 nM (active), “inactive” and “inactive”.
For the compound `C[C@]12CC[C@H](O)CC1=CC[C@H]1[C@H]3CCC(=O)[C@@]3(C)CC[C@@H]12`, the values for the Potency in test [1], in test [2] and in test [4] were 4.18 µM (active), 18.7 µM (active) and 16.6 µM (active), respectively. Also, the Potency result in test [3] and in [5] was “inactive” throughout.
With `COc1cc2cc(c1Cl)N(C)C(=O)C[C@H](OC(=O)C(C)C)[C@]1(C)O[C@H]1[C@H](C)[C@@H]1C[C@@](O)(NC(=O)O1)[C@H](OC)C=CC=C(C)C2`, the Potency result in test [1], in test [2], in [4] and in [5] was “inactive” throughout. Further, the Potency in test [3] was 1 nM (active).
Turning to `COc1cc([C@@H]2c3cc4c(cc3[C@@H](O)C3COC(=O)C32)OCO4)cc(OC)c1O` (stereo not given in full), the Potency was 0.0235 µM (active) in test [1], 0.0418 µM (active) in [2] and 118 nM (active) in [3]. Further, the Potency result in test [4] was “inactive”.
For `C[C@H]([C@H](O)CCC(C)(C)O)[C@H]1CC[C@@]2(O)C3=CC(=O)[C@@H]4C[C@@H](O)[C@@H](O)C[C@]4(C)[C@@H]3CC[C@]12C`, the Potency result in test [1], in test [2], in test [4], in test [3] and in test [5] was “inactive” each time.
For the compound `C[C@H]1CCCC=CC2C[C@H](O)C[C@@H]2[C@H](O)C=CC(=O)O1` (stereo not given in full), the Potency entry in test [1], in [2], in test [4] and in test [5] was “inactive” throughout. Besides, the Potency in test [3] is 1 nM (active).
As to `O=C(N[C@H]1CN2CCC1CC2)c1ccc(Cl)cc1`, the Potency is 8.33 µM (active) in test [1], 18.7 µM (active) in test [2] and 14.8 µM (active) in test [4]. The Potency result in [3], in test [6], in test [7] and in test [10] was “inactive” throughout. Moreover, the outcome in test [8] and in [9] was inactive.
On to `c1ccc2c(CN3CCNCC3)cccc2c1`, for which the Potency result in [1], in test [2], in test [4], in test [3] and in [5] was “inactive” in each case.
Consider `C[C@@H]1O[C@@H](O[C@@H]2C=C3CC[C@@H]4[C@@H](CC[C@]5(C)[C@H](c6ccc(=O)oc6)CC[C@@]45O)[C@@]3(C)CC2)[C@H](O)[C@H](O)[C@H]1O`, for which the Potency in [1] is 0.0418 µM (active); in test [2], 0.0187 µM (active); in [4], 0.0235 µM (active); in test [3], 20.9 nM (active).
Turning to `COc1ccc(N(C(=O)Oc2c(C)cccc2C)c2ccnc(Nc3ccc(N4CCN(C)CC4)cc3)n2)c(OC)c1`, the Potency in test [1] was 1.87 µM (active); in test [2] it was 2.35 µM (active); in test [4], 2.64 µM (active); in [3], “inactive and 20.6 µM (active)”.
As for `CSCC[C@@H](NC(=O)[C@@H](Cc1ccccc1)NC(=O)CNC(=O)CNC(=O)[C@@H](N)Cc1ccc(O)cc1)C(=O)O`, the Potency result in test [1], in [2], in [4], in test [3] and in [5] was “inactive” each time.
As to `COC1=C[C@@H]2[C@@H]3Cc4ccc(OC)c(O)c4[C@]2(CCN3C)CC1=O`, the figures for the Potency in test [1], in test [2] and in test [4] were 4.69 µM (active), 3.32 µM (active) and 2.96 µM (active), respectively. Besides, the Potency result in [3] and in test [5] was “inactive” each time.
For the compound `CCNC(=O)C[C@@H]1N=C(c2ccc(Cl)cc2)c2cc(OC)ccc2-n2c(C)nnc21`, the Potency in test [1] is 3.32 µM (active); in test [2], 2.96 µM (active); in test [4], 3.72 µM (active). Moreover, the Potency result in test [5] was “inactive”.
For the compound `COc1ccc2c(c[n+](C)c3c4cc5c(cc4ccc23)OCO5)c1OC`, the Potency in test [1] is 4.69 µM (active); in test [2], 9.35 µM (active); in [4], 8.33 µM (active); in test [11], 20.9 µM (active); in test [13], 6.62 µM (active); in test [6] it was 16.9 µM (active). Besides, the Potency in [7] was 14.7 µM (active). For the same compound, the IC50 (viability decrease) in [12] is 16.6 µM (active). Moreover, in test [8], the outcome was inactive. Also, the Potency entry in [10] is “inactive”.
As to `C1=C2CCCN[C@H]2[C@@H]2C[C@H]1[C@@H]1CCCCN1C2`, the Potency entry in [1], in test [2], in test [4] and in test [3] was “inactive” each time.
Consider `C[C@@H]1[C@H](O)[C@@H](C)C=CC=CCCC=CC=CC=CC=C[C@H](O[C@H]2O[C@@H](C)[C@H](O)[C@@H](N)[C@@H]2O)CC2O[C@](O)(C[C@@H](O)[C@H](O)CC[C@@H](O)C[C@@H](O)C[C@@H](O)CC(=O)O[C@H]1C)C[C@H](O)[C@H]2C(=O)O`, for which the Potency entry in test [1], in test [2], in [4] and in test [3] was “inactive” throughout.
As for `CC1=NN=C(c2ccc(N)cc2)c2cc3c(cc2C1)OCO3`, the Potency entry in test [1], in test [2], in test [4], in [3], in test [6] and in test [7] was “inactive” in each case. In addition, the Potency result in [5] and in [10] was “inactive” each time. In addition, the result in [8] and in test [9] was inactive.
Consider `NC1=NC(=O)N2CC12` (stereo not given), for which the Potency entry in [14] and in [15] was “inactive” in each case.
In the case of `O=C(Oc1ccc([N+](=O)[O-])cc1)N1CCC(C(O)(c2ccc3c(c2)OCO3)c2ccc3c(c2)OCO3)CC1`, the Potency entry in test [16], in [11], in [17] and in test [13] was “inactive” in each case.
Consider `c1ccc(CCCN2CCN(CCOC(c3ccccc3)c3ccccc3)CC2)cc1`, for which the outcome in test [9] was inactive.
As for `NC1CC1c1ccccc1` (stereo not given), in [9], the result was inactive.
Take `CC(O)CN1CCN(CC(=O)[O-])CCN(CC(=O)[O-])CCN(CC(=O)[O-])CC1.[Gd+3]` (stereo not given): in test [3], the Potency result is “inactive”.
